# Source: PubChem BioAssay (NCATS)
# Where “and” joins values, the source holds several entries; their conditions need not be identical. Equal entries are not always repeated. Inconclusive results are not listed. Where a call stands in place of a potency, no number is given. A structure can be active in one record and inactive in another. Unmarked numbers belong to inactive results. Calls of active or inactive are those of the source. Calls follow the shape of the dose curve; as a rule, active = well fitted curve in the direction sought with a large enough effect; inconclusive = small, poorly fitted or top-dose-only effect, or another doubt; inactive = no such curve, though single readings can be large; an effect the other way counts as inactive or inconclusive.
# Assays:
# [1] = molecular target: Cytochrome P450 3A7 (Homo sapiens) (UniProt P24462); experiment: Cytochrome P450 family 3 subfamily A member 7 (CYP3A7) small molecule antagonists: luciferase biochemical qHTS assay (AID 1963596); also: nearly all actives have a fitted effect of over 40% in size; also: potency is read from the fitted curve at half-maximal effect
# Sequence of Cytochrome P450 3A7 (Homo sapiens) (P24462 whole entry, looked up): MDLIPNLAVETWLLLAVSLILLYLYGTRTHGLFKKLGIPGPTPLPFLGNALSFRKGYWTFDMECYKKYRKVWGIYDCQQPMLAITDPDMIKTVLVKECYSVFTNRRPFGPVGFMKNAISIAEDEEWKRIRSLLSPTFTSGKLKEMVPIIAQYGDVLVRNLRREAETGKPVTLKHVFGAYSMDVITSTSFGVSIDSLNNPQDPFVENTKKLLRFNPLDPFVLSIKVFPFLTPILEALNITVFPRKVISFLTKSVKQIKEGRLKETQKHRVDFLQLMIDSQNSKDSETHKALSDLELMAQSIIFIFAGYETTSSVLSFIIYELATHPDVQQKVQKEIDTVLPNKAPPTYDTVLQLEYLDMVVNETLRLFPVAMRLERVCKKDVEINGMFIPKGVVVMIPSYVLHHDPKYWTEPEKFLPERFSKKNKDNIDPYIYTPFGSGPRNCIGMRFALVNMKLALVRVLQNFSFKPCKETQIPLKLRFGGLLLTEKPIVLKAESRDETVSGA
# Procedure, shortened: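 Recombinant CYP3A7 P450-Glo luminescent assay: enzyme-proluciferin substrate mix preincubated with compound 10 min at room temperature, reaction started with NADPH regeneration system for 1 h. Luciferin detected by luminescence; ketoconazole as positive control.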
# [2] = Viability qHTS for spleen associated tyrosine kinase inhibitor (SYKi) naive MV4-11 cells (AID 1963823); also: nearly all actives have a fitted effect of over 40% in size; also: potency is read from the fitted curve at half-maximal effect
# Procedure, shortened: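 SYK inhibitor-naive MV4-11 cells, 500 per well, exposed to compounds for 72 hr at 37 C, 5% CO2. Viability read as CellTiter-Glo luminescence after 10 min at room temperature.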
# [3] = Viability qHTS for spleen associated tyrosine kinase inhibitor (SYKi) drug resistant MV4-11 cells (AID 1963824); also: nearly all actives have a fitted effect of over 35% in size; also: potency is read from the fitted curve at half-maximal effect
# Procedure, shortened: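 SYK-inhibitor-resistant MV4-11 AML cells were seeded at 500 per well onto compound and cultured 72 hours (37 °C, 5% CO2). CellTiter-Glo was then added, and after 10 min at room temperature, luminescence gave viability.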
# [4] = Cellular viability qHTS for adrenocortical cancer (ACC) cell line SW-13 (AID 1963989); details: SW-13 ACC cells viability, CellTiter-Glo, 48 h; activity (max response): hits give low values;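 also: cells grown in serum-free medium with ITS supplement; nearly all actives have a fitted effect of over 65% in size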
# Procedure, shortened: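 SW-13 cells in ITS-supplemented serum-free DMEM were plated overnight, then exposed for 48 h at 37C to compound titrations (up to 46 uM final). Viability was read by CellTiter-Glo luminescence; four-parameter logistic fits gave IC50 and efficacy.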
smiles,measurement,setting,value
O=C(Nc1nnc(-c2ccc3c(c2)OCCO3)o1)C1CCCCC1,Potency,[1],inactive
same,Potency,[2],inactive
same,Potency,[3],inactive
COc1ccc(C(=O)NCc2cc(C(C)C)no2)cc1OC1CCN(C)CC1,Potency,[1],inactive
same,Potency,[2],inactive
same,Potency,[3],inactive
CCCCc1ccc(C(=O)Nc2cc(-c3ccc(Cl)cc3)nn2-c2ccc(Cl)cc2)cc1,Potency,[1],inactive
same,Potency,[2],inactive
same,Potency,[3],inactive
O=C(O)Cc1ccc2oc(-c3ccc(NC(=O)/C=C/c4ccc(Br)cc4)c(F)c3)nc2c1,Potency,[1],inactive
same,Potency,[2],inactive
c1ccc(-c2csc(N3CCOCC3)n2)cc1,Potency,[1],inactive
same,Potency,[2],inactive
O=C1NC(=Nc2ccccc2F)S/C1=C\c1ccc(C(=O)O)cc1,Potency,[1],inactive
same,Potency,[2],inactive
same,Potency,[3],inactive
CC(C)c1noc(C2CCN(c3ncnc(Nc4ccc(S(C)(=O)=O)cc4F)c3[N+](=O)[O-])CC2)n1,Potency,[1],inactive
same,Potency,[2],inactive
same,Potency,[3],inactive
NC(=O)c1ccc([N+](=O)[O-])cc1Cl,Potency,[1],inactive
same,Potency,[2],inactive
same,Potency,[3],inactive
CN(C)C/C=C/C(=O)Nc1cccc(C(=O)Nc2ccc(Nc3nccc(-c4cccnc4)n3)cc2)c1,Potency,[1],inactive
same,Potency,[2],0.184 µM (active)
same,Potency,[3],0.461 µM (active)
CCC1(O)CC2c3cc(OC)c(OC)cc3CCN2CC1CC(C)C (stereo not drawn),Potency,[1],inactive
same,Potency,[2],inactive
O=C(c1ccccn1)c1cnn2c(-c3ccncc3)ccnc12,Potency,[1],inactive
same,Potency,[2],inactive
same,Potency,[3],inactive
COc1ccc(-c2ccc(-c3cn(C(=O)N4CCCCC4c4ccccc4)nn3)cc2)cc1 (stereo not drawn),Potency,[1],inactive
same,Potency,[2],inactive
same,Potency,[3],0.517 µM (active)
O=C(O)[C@H]1Cc2ccccc2CN1,"activity change, negative = inhibition",[1],2.34% [at 11.5 µM]
same,viability (% of control),[2],95.6% [at 4.97 µM]
same,"viability, % of control",[3],101% [at 4.97 µM]
CCOC(=O)N1CCC(N2CCC[C@@H](NC(=O)c3ccccc3C)C2)CC1,Potency,[1],inactive
same,Potency,[2],16.4 µM (active)
same,Potency,[3],14.6 µM (active)
CNC(=O)c1cnn(-c2nc(N)c3ncn([C@@H]4O[C@H](CO)[C@@H](O)[C@H]4O)c3n2)c1,Potency,[1],inactive
same,Potency,[2],inactive
same,Potency,[3],inactive
Cc1cc(Nc2ncc3cc(-c4c(Cl)cccc4Cl)c(=O)n(C)c3n2)ccc1F,Potency,[1],inactive
same,Potency,[2],0.461 µM (active)
O=C(O)CC1CCC(c2ccc(NC(=O)c3nnc(Nc4ccc(F)c(F)c4)o3)cc2)CC1 (stereo not drawn),Potency,[1],inactive
same,Potency,[2],inactive
same,Potency,[3],inactive
CCc1cc(CN2CC(C(=O)O)C2)sc1-c1noc(-c2ccc(Oc3ccccc3)cc2)n1,Potency,[1],inactive
same,Potency,[2],inactive
same,Potency,[3],inactive
O=C(NCC1CCN(Cc2cccc(Cl)c2)CC1)[C@@H]1CCCN(c2ncnc3c2nc2n3CCCC2)C1,Potency,[1],inactive
same,Potency,[2],2.31 µM (active)
COc1cccc(NC[C@@H](O)Cn2c3ccc(Br)cc3c3cc(Br)ccc32)c1,Potency,[1],inactive
same,Potency,[2],18.4 µM (active)
CCN(CC)CCCC(C)Nc1ccnc2cc(Cl)ccc12 (stereo not drawn),Potency,[1],inactive
same,Potency,[2],8.2 µM (active)
same,viability (% of control),[2],72.7% [at 9.25 µM]
same,Potency,[3],10.3 µM (active)
same,activity (max response),[4],0.695% and -16.4%
COc1cccc(OC)c1-c1ccc(C[C@H](NC(=O)c2c(Cl)cccc2Cl)C(=O)O)cc1,Potency,[1],inactive
same,Potency,[2],inactive
same,Potency,[3],inactive
O=C(Cn1c2ccccc2c2nc3n(c(=O)c21)CCS3)N1CCCC1,Potency,[1],inactive
same,Potency,[2],inactive
same,Potency,[3],inactive
CNC(=O)c1cc(Oc2ccc3nc(N[C@@H]4CCCC[C@H]4O)sc3c2)ccn1,Potency,[1],inactive
same,Potency,[2],13 µM (active)
same,Potency,[3],11.6 µM (active)
COc1cc(CCc2cc(NC(=O)c3ccc(N4CC(C)NC(C)C4)cc3)n[nH]2)cc(OC)c1 (stereo not drawn),Potency,[1],inactive
same,Potency,[2],0.82 µM (active)
same,Potency,[3],1.03 µM (active)
COc1ccc(-c2cnc(-c3cccc4c3-c3ccccc3C4=O)o2)cc1,Potency,[1],inactive
same,Potency,[2],0.0893 µM (active)
N#Cc1cccc(-c2nc(-c3cccnc3)no2)c1,Potency,[1],inactive
same,Potency,[2],inactive
C[C@@H](Nc1cc(NS(=O)(=O)N2CCC2)nc(SCc2cccc(F)c2F)n1)[C@@H](O)CO,Potency,[1],inactive
same,Potency,[2],inactive
CC(NC(=O)C(O)C(C)C)C(=O)NC1C(=O)N(C)CCc2ccccc21 (stereo not drawn),Potency,[1],inactive
same,Potency,[2],inactive
CC[C@H]1OC(=O)C[C@@H](O)[C@H](C)[C@@H](O[C@@H]2O[C@H](C)[C@@H](O)[C@H](N(C)C)[C@H]2O)[C@@H](CCN2C[C@H](C)C[C@H](C)C2)C[C@@H](C)C(=O)/C=C/C(C)=C/[C@@H]1CO[C@@H]1O[C@H](C)[C@@H](O)[C@@H](OC)[C@H]1OC,Potency,[1],inactive
same,Potency,[2],inactive
same,Potency,[3],inactive
Oc1ccccc1-c1nnco1,Potency,[1],inactive
same,Potency,[2],inactive
same,Potency,[3],inactive
C[C@@H]([C@@H](O)c1ccc(O)cc1)N1CCC(O)(c2ccccc2)CC1,Potency,[1],inactive
same,Potency,[2],inactive
O=C(NC1CCN(CC(F)(F)F)CC1)c1ccc(-c2cccc(F)c2)nc1,Potency,[1],inactive
same,Potency,[2],inactive
same,Potency,[3],inactive
CCOC(=O)N1CCC(NCCNC(=O)c2ccccc2C)CC1,Potency,[1],inactive
same,Potency,[2],inactive
same,Potency,[3],inactive
C[C@@H](NC(=O)C(=O)c1c[nH]c2ccc([N+](=O)[O-])cc12)c1ccccc1,Potency,[1],inactive
same,Potency,[2],inactive
same,Potency,[3],4.11 µM (active)
CN1CCC(Nc2nc(Nc3ccc(Oc4ccccc4)cc3)c3c(=O)[nH]cc(Br)c3n2)CC1,Potency,[1],6.74 µM (active)
same,Potency,[2],inactive
